{"source": "paper PMC11062922", "about": "(Nature Chemical Biology, 2023)", "key": {"PKN3 [1]": {"test_system": "PKN3", "design": "species or system human, MV4-11 + K-562 + COLO205 + SK-N-BE2 + OVCAR-8", "conditions": "read-out: apparent Kd, compound concentrations: 100 nM and 1000 nM (sheet 'Samples'), n = 1"}, "Q6ZSR9": {"target": "Q6ZSR9 (human, UniProt Q6ZSR9)", "sequence (Q6ZSR9 whole entry, looked up)": "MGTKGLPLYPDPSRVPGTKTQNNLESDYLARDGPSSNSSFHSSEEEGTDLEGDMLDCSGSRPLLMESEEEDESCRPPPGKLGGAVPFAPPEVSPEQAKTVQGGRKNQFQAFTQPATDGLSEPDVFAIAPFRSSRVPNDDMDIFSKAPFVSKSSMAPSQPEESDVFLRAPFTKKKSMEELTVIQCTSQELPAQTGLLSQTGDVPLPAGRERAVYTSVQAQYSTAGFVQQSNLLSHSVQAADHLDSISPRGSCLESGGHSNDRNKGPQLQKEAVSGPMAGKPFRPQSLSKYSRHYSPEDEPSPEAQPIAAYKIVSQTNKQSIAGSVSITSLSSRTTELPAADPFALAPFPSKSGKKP", "design": "species or system MV4-11 + K-562 + COLO205 + SK-N-BE2 + OVCAR-8", "conditions": "read-out: apparent Kd, compound concentrations: 100 nM and 1000 nM (sheet 'Samples'), n = 1"}, "PKN3 [2]": {"test_system": "PKN3", "conditions": "hek293t cells"}, "AAK1": {"test_system": "AAK1", "design": "species or system human, MV4-11 + K-562 + COLO205 + SK-N-BE2 + OVCAR-8", "conditions": "read-out: apparent Kd, compound concentrations: 100 nM and 1000 nM (sheet 'Samples'), n = 1"}, "BMP2K": {"test_system": "BMP2K", "design": "species or system human, MV4-11 + K-562 + COLO205 + SK-N-BE2 + OVCAR-8", "conditions": "read-out: apparent Kd, compound concentrations: 100 nM and 1000 nM (sheet 'Samples'), n = 1"}, "CLK1": {"test_system": "CLK1", "design": "species or system human, MV4-11 + K-562 + COLO205 + SK-N-BE2 + OVCAR-8", "conditions": "read-out: apparent Kd, compound concentrations: 100 nM and 1000 nM (sheet 'Samples'), n = 1"}, "CLK4": {"test_system": "CLK4", "design": "species or system human, MV4-11 + K-562 + COLO205 + SK-N-BE2 + OVCAR-8", "conditions": "read-out: apparent Kd, compound concentrations: 100 nM and 1000 nM (sheet 'Samples'), n = 1"}, "CSNK2A1;CSNK2A3": {"test_system": "CSNK2A1;CSNK2A3", "design": "species or system human, MV4-11 + K-562 + COLO205 + SK-N-BE2 + OVCAR-8", "conditions": "read-out: apparent Kd, compound concentrations: 100 nM and 1000 nM (sheet 'Samples'), n = 1"}, "CSNK2A2": {"test_system": "CSNK2A2", "design": "species or system human, MV4-11 + K-562 + COLO205 + SK-N-BE2 + OVCAR-8", "conditions": "read-out: apparent Kd; compound concentrations: 100 nM and 1000 nM (sheet 'Samples'), CATDS: 1.10304448511726E-2; n = 1"}, "FLT4": {"test_system": "FLT4", "design": "species or system human, MV4-11 + K-562 + COLO205 + SK-N-BE2 + OVCAR-8", "conditions": "read-out: apparent Kd, compound concentrations: 100 nM and 1000 nM (sheet 'Samples'), n = 1"}, "GAK": {"test_system": "GAK", "design": "species or system human, MV4-11 + K-562 + COLO205 + SK-N-BE2 + OVCAR-8", "conditions": "read-out: apparent Kd, compound concentrations: 100 nM and 1000 nM (sheet 'Samples'), n = 1"}, "GSK3A": {"test_system": "GSK3A", "design": "species or system human, MV4-11 + K-562 + COLO205 + SK-N-BE2 + OVCAR-8", "conditions": "read-out: apparent Kd, compound concentrations: 100 nM and 1000 nM (sheet 'Samples'), n = 1"}, "GSK3B": {"test_system": "GSK3B", "design": "species or system human, MV4-11 + K-562 + COLO205 + SK-N-BE2 + OVCAR-8", "conditions": "read-out: apparent Kd, compound concentrations: 100 nM and 1000 nM (sheet 'Samples'), n = 1"}, "NUAK1": {"test_system": "NUAK1", "design": "species or system human, MV4-11 + K-562 + COLO205 + SK-N-BE2 + OVCAR-8", "conditions": "read-out: apparent Kd, compound concentrations: 100 nM and 1000 nM (sheet 'Samples'), n = 1"}, "PAK4": {"test_system": "PAK4", "design": "species or system human, MV4-11 + K-562 + COLO205 + SK-N-BE2 + OVCAR-8", "conditions": "read-out: apparent Kd, compound concentrations: 100 nM and 1000 nM (sheet 'Samples'), n = 1"}, "PKN1": {"test_system": "PKN1", "design": "species or system human, MV4-11 + K-562 + COLO205 + SK-N-BE2 + OVCAR-8", "conditions": "read-out: apparent Kd, compound concentrations: 100 nM and 1000 nM (sheet 'Samples'), n = 1"}, "PRKAG1": {"test_system": "PRKAG1", "design": "species or system human, MV4-11 + K-562 + COLO205 + SK-N-BE2 + OVCAR-8", "conditions": "read-out: apparent Kd, compound concentrations: 100 nM and 1000 nM (sheet 'Samples'), n = 1"}, "RET": {"test_system": "RET", "design": "species or system human, MV4-11 + K-562 + COLO205 + SK-N-BE2 + OVCAR-8", "conditions": "read-out: apparent Kd, compound concentrations: 100 nM and 1000 nM (sheet 'Samples'), n = 1"}, "SIK2": {"test_system": "SIK2", "design": "species or system human, MV4-11 + K-562 + COLO205 + SK-N-BE2 + OVCAR-8", "conditions": "read-out: apparent Kd, compound concentrations: 100 nM and 1000 nM (sheet 'Samples'), n = 1"}, "MELK": {"test_system": "MELK", "design": "species or system human, MV4-11 + K-562 + COLO205 + SK-N-BE2 + OVCAR-8", "conditions": "read-out: apparent Kd; compound concentrations: 100 nM and 1000 nM (sheet 'Samples'), CATDS: 3.6400689102280299E-3; n = 1"}}, "note": "Where two headings read alike, the source gives them in different places.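 Throughout, for IC50: NanoBRET target engagement in HEK293T cells transiently expressing full-length PKN3 with C-terminal NanoLuc, displacement of fluorescent tracer K5 (500 nM), BRET read after 2 h equilibration at 37 °C.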", "data": [{"smiles": "CCn1c(-c2nonc2N)nc2c(C#CC(C)(C)O)nc(CN3CCCC3)cc21", "note": "[GSK1000163A]", "values": [{"measurement": "potency estimated from few doses", "setting": "PKN3 [1]; CATDS: 0.30633787059967998", "value": 558, "unit": "nM"}, {"measurement": "potency estimated from few doses", "setting": "Q6ZSR9; CATDS: 0.15882546471257", "value": 2130, "unit": "nM"}, {"measurement": "IC50", "setting": "PKN3 [2]; read-out: Average, SD, n = 4", "value": 6970, "unit": "nM"}, {"measurement": "IC50", "setting": "PKN3 [2]; read-out: Rep 1", "value": 11100, "unit": "nM"}, {"measurement": "IC50", "setting": "PKN3 [2]; read-out: Rep 2", "value": 9200, "unit": "nM"}, {"measurement": "IC50", "setting": "PKN3 [2]; read-out: Rep 3", "value": 6130, "unit": "nM"}, {"measurement": "IC50", "setting": "PKN3 [2]; read-out: Rep 4", "value": 1430, "unit": "nM"}]}, {"smiles": "Cl.Nc1c(C(=O)c2cccc(C#CCN3CCCCC3)c2)cnn1-c1ccc(F)cc1", "note": "[RO1154461-001]", "values": [{"measurement": "potency estimated from few doses", "setting": "AAK1; CATDS: 1.4474046603820999E-2", "value": 607, "unit": "nM"}, {"measurement": "potency estimated from few doses", "setting": "BMP2K; CATDS: 1.20459910405703E-2", "value": 1000, "unit": "nM"}, {"measurement": "potency estimated from few doses", "setting": "CLK1; CATDS: 1.5060802907151999E-2", "value": 552, "unit": "nM"}, {"measurement": "potency estimated from few doses", "setting": "CLK4; CATDS: 1.3844573276346099E-2", "value": 679, "unit": "nM"}, {"measurement": "potency estimated from few doses", "setting": "CSNK2A1;CSNK2A3; CATDS: 1.1541786487004701E-2", "value": 1140, "unit": "nM"}, {"measurement": "potency estimated from few doses", "setting": "CSNK2A2", "value": 1330, "unit": "nM"}, {"measurement": "potency estimated from few doses", "setting": "FLT4; CATDS: 1.33586959494144E-2", "value": 746, "unit": "nM"}, {"measurement": "potency estimated from few doses", "setting": "GAK; CATDS: 4.3588593109949197E-2", "value": 81.4, "unit": "nM"}, {"measurement": "potency estimated from few doses", "setting": "GSK3A; CATDS: 3.2177955723616897E-2", "value": 129, "unit": "nM"}, {"measurement": "potency estimated from few doses", "setting": "GSK3B; CATDS: 1.7633019943865499E-2", "value": 387, "unit": "nM"}, {"measurement": "potency estimated from few doses", "setting": "NUAK1; CATDS: 1.03638923622048E-2", "value": 1670, "unit": "nM"}, {"measurement": "potency estimated from few doses", "setting": "PAK4; CATDS: 1.4039072021364001E-2", "value": 656, "unit": "nM"}, {"measurement": "potency estimated from few doses", "setting": "PKN1; CATDS: 1.0439948324783401E-2", "value": 1630, "unit": "nM"}, {"measurement": "potency estimated from few doses", "setting": "PKN3 [1]; CATDS: 1.05012639622415E-2", "value": 1590, "unit": "nM"}, {"measurement": "potency estimated from few doses", "setting": "PRKAG1; CATDS: 3.6022361277962302E-2", "value": 108, "unit": "nM"}, {"measurement": "potency estimated from few doses", "setting": "Q6ZSR9; CATDS: 1.44791042777868E-2", "value": 607, "unit": "nM"}, {"measurement": "potency estimated from few doses", "setting": "RET; CATDS: 1.69120998976478E-2", "value": 424, "unit": "nM"}, {"measurement": "potency estimated from few doses", "setting": "SIK2; CATDS: 1.66377583432985E-2", "value": 439, "unit": "nM"}]}, {"smiles": "Cn1ncc2c(N)ncnc21", "note": "[SKF-18267]", "values": [{"measurement": "potency estimated from few doses", "setting": "AAK1; CATDS: 4.0309487407882601E-3", "value": 1310, "unit": "nM"}, {"measurement": "potency estimated from few doses", "setting": "BMP2K; CATDS: 3.9456431934801499E-3", "value": 1380, "unit": "nM"}, {"measurement": "potency estimated from few doses", "setting": "CLK1; CATDS: 4.6708282192626498E-3", "value": 936, "unit": "nM"}, {"measurement": "potency estimated from few doses", "setting": "CLK4; CATDS: 3.9570541670233801E-3", "value": 1370, "unit": "nM"}, {"measurement": "potency estimated from few doses", "setting": "CSNK2A1;CSNK2A3; CATDS: 3.9180257487408596E-3", "value": 1410, "unit": "nM"}, {"measurement": "potency estimated from few doses", "setting": "FLT4; CATDS: 3.68265662419527E-3", "value": 1670, "unit": "nM"}, {"measurement": "potency estimated from few doses", "setting": "GAK; CATDS: 4.6125077933925696E-3", "value": 961, "unit": "nM"}, {"measurement": "potency estimated from few doses", "setting": "GSK3A; CATDS: 6.4966954074714102E-3", "value": 507, "unit": "nM"}, {"measurement": "potency estimated from few doses", "setting": "GSK3B; CATDS: 6.1120630546354802E-3", "value": 562, "unit": "nM"}, {"measurement": "potency estimated from few doses", "setting": "MELK", "value": 1720, "unit": "nM"}, {"measurement": "potency estimated from few doses", "setting": "NUAK1; CATDS: 3.5163912979630598E-3", "value": 1910, "unit": "nM"}, {"measurement": "potency estimated from few doses", "setting": "PAK4; CATDS: 4.003241038036E-3", "value": 1330, "unit": "nM"}, {"measurement": "potency estimated from few doses", "setting": "PKN1; CATDS: 4.0652178532190096E-3", "value": 1280, "unit": "nM"}, {"measurement": "potency estimated from few doses", "setting": "PRKAG1; CATDS: 6.4543335305036397E-3", "value": 512, "unit": "nM"}, {"measurement": "potency estimated from few doses", "setting": "RET; CATDS: 4.7446456770992903E-3", "value": 906, "unit": "nM"}, {"measurement": "potency estimated from few doses", "setting": "SIK2; CATDS: 4.9685571215498103E-3", "value": 824, "unit": "nM"}]}]}
